The record followed here is PubChem BioAssay (NCATS).

The target in assay [1] is Calcium and integrin-binding protein 1 (Homo sapiens) (UniProt Q99828). In words: Validation qHTS for Identification of Calcium Integrin Binding protein 1 (CIB1) Competitor (AID 1508618). An outline of the steps: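 Fluorescence polarization with 1 uM CIB1-GST and 100 nM FITC-alphaIIb peptide in HEPES pH 7.4, NaCl, 5 mM CaCl2, Tween20. Compounds at up to 114 uM final, preincubated with protein 15 min; read after 15 min more at RT.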
Sequence of Calcium and integrin-binding protein 1 (Homo sapiens) (Q99828 whole entry, looked up): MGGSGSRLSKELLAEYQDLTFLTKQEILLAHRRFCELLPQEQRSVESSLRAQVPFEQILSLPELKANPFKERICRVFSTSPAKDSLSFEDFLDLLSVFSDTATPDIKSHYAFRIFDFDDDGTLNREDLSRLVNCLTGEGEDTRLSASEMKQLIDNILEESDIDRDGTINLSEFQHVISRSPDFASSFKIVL
On the technique in general: In qHTS, concentration-response curves come from the screen itself.

The target in assay [2] is Papain (Carica papaya) (UniProt P00784). In words: Primary qHTS assay for inhibitors of the protease papain (AID 1645873).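 Note: papain turnover of Z-FR-AMC read as the AMC fluorescence gain over 10 min.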 Note: potency is the fitted concentration of half-maximal effect.
Sequence of Papain (Carica papaya) (P00784 whole entry, looked up): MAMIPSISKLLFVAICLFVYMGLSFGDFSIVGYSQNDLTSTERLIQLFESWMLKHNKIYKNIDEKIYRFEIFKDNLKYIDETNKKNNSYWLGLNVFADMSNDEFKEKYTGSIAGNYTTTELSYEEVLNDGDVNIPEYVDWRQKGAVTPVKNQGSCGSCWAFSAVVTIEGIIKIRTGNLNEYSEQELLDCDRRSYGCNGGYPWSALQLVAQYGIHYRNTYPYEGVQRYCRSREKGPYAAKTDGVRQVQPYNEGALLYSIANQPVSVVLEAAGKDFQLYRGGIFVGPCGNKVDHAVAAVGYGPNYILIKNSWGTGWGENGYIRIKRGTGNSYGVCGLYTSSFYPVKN
A short description of assay [3]: Primary qHTS for inhibitors of La Crosse Virus (LACV) - induced cell death in SH-SY5Y cells (AID 1508616).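 Note: top concentration of the series differs between compounds; higher means more rescue of cells from virus-induced death.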 The essentials: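 SH-SY5Y cells (6000/well) plated 24 h, then given compounds by pin transfer and LACV at 0.01 MOI for 6 days at 37C. Viability measured by ATPLite luminescence, normalized to infected DMSO and uninfected DMSO.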
Assay [4] in a line: Cytotoxicity counterscreen for inhibitors of SARS-CoV-2 cell entry (AID 1645845; calls by dose curve; note: nearly all actives have a fitted effect of over 50% in size). Particulars: outcome: dose series up to 57.1 µM unless noted. An outline of the steps: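 48 h compound treatment (after 1 h preincubation), HEK293-ACE2 cells, 37 C/5% CO2; ATP luminescence endpoint; normalized to cell wells and media blanks.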
On the technique in general: A counterscreen serves to expose hits that act by an unwanted route or on another target.

Assay [5] is described as follows: Primary qHTS for inhibitors of nuclear receptor binding SET domain protein 2 (NSD2) in an isogenic RCH-ACV NSD2 p.E1099K mutant (9B) (AID 1645876). Note: nearly all actives have a fitted effect of over 70% in size. Note: potency is the fitted concentration of half-maximal effect.
Assay [6] in a line: Primary qHTS for small molecule stabilizers of the endoplasmic reticulum resident proteome: Secreted ER Calcium Modulated Protein (SERCaMP) assay (AID 1508630). The essentials:
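GLuc-SERCaMP-expressing SH-SY5Y cells, pretreated 16 h with compound, are challenged with thapsigargin to empty ER calcium stores; after 4 h, coelenterazine is added directly to the medium and luminescence is imaged.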

Assay [7] deals with Calcium and integrin-binding protein 1 (Homo sapiens) (UniProt Q99828). In words: Primary qHTS for Identification of Calcium Integrin Binding Protein 1 (CIB1) Competitor (AID 1508620).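 For activity change, negative = inhibition: GST tagged CIB1 binding a fluorescein labelled alphaIIb integrin peptide tracer; top concentration of the series differs between compounds.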 Note: potency is the fitted concentration of half-maximal effect. The essentials:
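CIB1-GST (1 uM final) and compound incubated 15 min at room temperature before adding FITC-alphaIIb peptide tracer (100 nM final). Competition for binding read by fluorescence polarization (ex 480, em 540) after another 15 min at room temperature.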

Assay [8] addresses Cytochrome P450 2D6 (Homo sapiens) (UniProt P10635). The assay can be described thus: Cytochrome P450 family 2 subfamily D member 6 (CYP2D6) small molecule antagonists: luciferase biochemical (cell-free) qHTS assay (AID 1645840; active = well fitted curve in the direction sought with a large enough effect in the repeat runs; an effect the other way counts as inactive or inconclusive; note: potency is the fitted concentration of half-maximal effect; nearly all actives have a fitted effect of over 55% in size). An outline of the steps: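 P450-Glo luminescent screen: recombinant CYP2D6 enzyme–proluciferin substrate mix preincubated with compound 10 min at room temperature, then NADPH regeneration added for 1 h at room temperature. Detection reagent added for 20 min; luciferin light read as relative luminescence units.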

The target of assay [9] is Cytochrome P450 2C9 (Homo sapiens) (UniProt P11712). The assay can be described thus: Cytochrome P450 family 2 subfamily C member 9 (CYP2C9) small molecule antagonists: luciferase biochemical (cell-free) qHTS assay (AID 1645842; active = well fitted curve in the direction sought with a large enough effect in the repeat runs; an effect the other way counts as inactive or inconclusive; note: potency is the fitted concentration of half-maximal effect; nearly all actives have a fitted effect of over 55% in size). The essentials:
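Luminescence, after 20 min with luciferin detection reagent, reflected CYP2C9 turnover during a 1 h NADPH-driven reaction at 37C. Enzyme-substrate mix contained 0.4% bovine serum albumin and was preincubated with compound 10 min at room temperature.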

Assay [10] can be described thus: Primary qHTS to identify inhibitors of SARS-CoV-2 cell entry (AID 1645846; calls by dose curve; note: nearly all actives have a fitted effect of over 45% in size). Particulars: activity change, negative = inhibition: at 57.1 µM (top of the series) unless noted. The essentials:
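Luminescence readout (Bright-Glo luciferase) 48 h after pseudoparticle addition. HEK293-ACE2 cells, 1500/well; compound pre-incubation 1 h; Normalized to spike PP and bald PP.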

The nature of assay [11]: A High-Content qHTS Against Drug Library for the Identification of Small Molecules that Inhibit DYT1 Early Onset Primary Dystonia-Associated Cell Pathology (AID 1645839; calls by dose curve; note: potency is the fitted concentration of half-maximal effect). An outline of the steps: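 In this high-content image screen, delE TorsinA mislocalization in inducible Flp-In 293 cells is scored as %pathology, with cell count serving as the counterscreen. Compound exposure lasts 48 h under tetracycline induction in reduced-serum medium.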

The nature of assay [12]: Counterscreen qHTS for small molecule stabilizers of the endoplasmic reticulum resident proteome: GLuc-NoTag assay (AID 1508627). An outline of the steps: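 Luminescence of Gaussia luciferase secreted into the medium (coelenterazine, 0.07x final, unlysed cells) was the read-out. Human SH-SY5Y neuroblastoma cells constitutively secreting untagged GLuc received compound for 19 h, then 100 nM thapsigargin for 4 h.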

The nature of assay [13]: Confirmatory qHTS for small molecule stabilizers of the endoplasmic reticulum resident proteome: Secreted ER Calcium Modulated Protein (SERCaMP) assay (AID 1508628). Note: potency is the fitted concentration of half-maximal effect; nearly all actives have a fitted effect of over 40% in size. An outline of the steps: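 SH-SY5Y cells stably expressing GLuc-SERCaMP, treated 16 h with compound (primary 1.53, 7.67, 38.3 uM; confirmation 11 concentrations, up to 76.6 uM), then 100 nM thapsigargin for 4 h. Secreted Gaussia luciferase in medium read by coelenterazine luminescence.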

Results filed as inconclusive are left out. Where a call stands in place of a potency, no number is given. Calls of active or inactive are those of the source. Unless noted, calls come from the whole dose curve; as a rule, active = well fitted curve in the direction sought with a large enough effect; inconclusive = small, poorly fitted or top-dose-only effect, or another doubt; inactive = no such curve, though single readings can be large; an effect the other way counts as inactive or inconclusive.

Sequence of Cytochrome P450 2C9 (Homo sapiens) (P11712 whole entry, looked up): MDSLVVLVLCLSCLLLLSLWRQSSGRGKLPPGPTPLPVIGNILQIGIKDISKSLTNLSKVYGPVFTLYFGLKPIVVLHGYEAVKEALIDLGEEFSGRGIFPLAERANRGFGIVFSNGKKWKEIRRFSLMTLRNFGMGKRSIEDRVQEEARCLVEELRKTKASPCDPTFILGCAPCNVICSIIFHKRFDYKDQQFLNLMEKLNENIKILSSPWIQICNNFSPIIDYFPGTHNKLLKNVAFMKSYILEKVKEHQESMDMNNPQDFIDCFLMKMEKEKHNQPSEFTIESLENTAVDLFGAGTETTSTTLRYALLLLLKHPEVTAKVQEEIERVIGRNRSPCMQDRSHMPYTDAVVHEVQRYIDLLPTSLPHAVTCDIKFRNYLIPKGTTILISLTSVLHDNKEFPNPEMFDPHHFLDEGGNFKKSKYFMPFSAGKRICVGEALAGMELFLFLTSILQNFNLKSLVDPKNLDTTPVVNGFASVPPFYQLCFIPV
Sequence of Cytochrome P450 2D6 (Homo sapiens) (P10635 whole entry, looked up): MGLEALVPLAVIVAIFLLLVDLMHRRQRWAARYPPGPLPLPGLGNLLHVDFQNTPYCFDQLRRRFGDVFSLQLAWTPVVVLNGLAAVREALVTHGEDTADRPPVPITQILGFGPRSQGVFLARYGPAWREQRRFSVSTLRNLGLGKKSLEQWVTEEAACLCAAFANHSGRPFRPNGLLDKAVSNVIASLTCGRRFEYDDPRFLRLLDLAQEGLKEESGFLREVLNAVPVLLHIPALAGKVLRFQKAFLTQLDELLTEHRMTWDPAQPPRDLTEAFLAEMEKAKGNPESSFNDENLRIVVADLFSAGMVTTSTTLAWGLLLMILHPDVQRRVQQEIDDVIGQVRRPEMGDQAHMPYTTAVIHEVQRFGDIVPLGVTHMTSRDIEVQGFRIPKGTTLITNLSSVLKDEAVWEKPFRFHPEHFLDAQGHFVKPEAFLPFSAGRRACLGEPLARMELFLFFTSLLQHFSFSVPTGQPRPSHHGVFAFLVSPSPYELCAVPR

Turning to `O=C(NC1CN2CCC1CC2)c1cc2ccoc2cn1` (stereo not given), the Potency entry in [1] and in assay [2] was “inactive” in each case.
Turning to `CC(C)(C)OC(=O)NC1[C@H]2CNC[C@@H]12` (stereo not given in full), the Potency entry in assay [1] and in [2] was “inactive” throughout.
As to `Nc1cc2c(ncn2CCOCP(=O)(O)O)c(=O)[nH]1`, the Potency entry in [1] and in [2] was “inactive” each time.
Turning to `CC(=O)c1c(O)c(C)c(O)c(Cc2c(O)c3c(c(C(=O)/C=C/c4ccccc4)c2O)OC(C)(C)C=C3)c1O`, the Potency result in assay [3], in assay [2] and in assay [5] was “inactive” in each case. Also, in assay [4], the compound was called inactive.
Regarding `C[C@H]1C2Cc3ccc(O)cc3[C@@]1(C)CCN2CC1CC1`, the Potency result in [1] and in assay [2] was “inactive” throughout.
With `C[C@@H]1[C@@H]2Cc3ccc(O)cc3[C@@]1(C)CCN2CC1CC1`, the Potency result in [3] is “inactive”. In assay [6], the result was inactive.
Consider `C=CCN1CC[C@]23c4c5ccc(O)c4O[C@H]2/C(=N/NC(=O)c2ccccc2)CC[C@@]3(O)[C@H]1C5`, for which the Potency result in [3] is “inactive”. In addition, the result in assay [6] was inactive.
`CN1CCC[C@@H]1Cc1c[nH]c2ccc(Nc3ncccc3[N+](=O)[O-])cc12`: the Potency result in [1], in assay [7], in assay [2] and in [5] was “inactive” each time. For the same compound, the Potency is 3.01 µM (active) in [8] and 19 µM (active) in assay [9].
On to `C/C(O)=C(\C#N)C(=O)Nc1cc(Br)ccc1Br`, for which the Potency result in assay [3] and in assay [5] was “inactive” throughout. Besides, the outcome in assay [6] and in assay [4] was inactive. Besides, in assay [10], the activity change, negative = inhibition is -10.6%.
As for `C[CH2][Hg][S]c1ccccc1C(=O)O`, the Potency is 22.4 µM (active) in assay [7], 5.01 µM (active) in assay [11], 3.47 µM (active) in assay [9] and 0.668 µM (active) in assay [5]. For the same compound, in [6], the result was inactive.
For the compound `N[C@@H](CCl)C(=O)O`, in assay [3], the Potency entry was “inactive”. Also, the outcome in [6] was inactive.
`CNc1ccc2oc(C[C@H]3O[C@@]4(CC[C@H]3C)O[C@H]([C@H](C)C(=O)c3ccc[nH]3)[C@H](C)C[C@H]4C)nc2c1C(=O)O`: the Potency entry in [1] was “inactive”. Further, in assay [6], the result was inactive.
As to `COc1ccc2c(c1)c(CCN1CCOCC1)c(C)n2C(=O)c1cccc(Cl)c1Cl`, the Potency entry in assay [3] is “inactive”. In [6], the result was inactive.
On to `CC1(C(=O)O)C2CCC(O2)C1(C)C(=O)O` (stereo not given), for which the Potency result in [1] and in assay [2] was “inactive” throughout. Also, in assay [6], the result was inactive.
Consider `O=[N+]([O-])c1ccc2nc(N3CCNCC3)ccc2c1`, for which the Potency entry in assay [1] and in assay [2] was “inactive” each time. The result in assay [12] was inactive.
As for `O=C1/C(=C/c2ccccc2)C[C@@]2(O)[C@H]3Cc4ccc(O)c5c4[C@@]2(CCN3CC2CC2)[C@H]1O5`, the Potency entry in [1] and in assay [2] was “inactive” throughout.
Consider `CCNC(=O)[C@H]1O[C@@H](n2cnc3c(N)ncnc32)[C@H](O)[C@@H]1O`, for which the Potency entry in [1] and in [2] was “inactive” each time. Moreover, the outcome in [6] was inactive.
As to `O=c1ccc2[nH]cc(C3=CCNCC3)c2[nH]1`, in [1], the Potency result was “inactive”. Further, in assay [6], the outcome was inactive. Moreover, the Potency in assay [2] was 25.1 µM (active).
Turning to `CC(C)(O)[C@H]1O[C@H]2CC[C@@]3(C)[C@@](O)(CC[C@H]4Cc5c([nH]c6ccccc56)[C@@]43C)C2=CC1=O`, the Potency entry in assay [7] was “inactive”.
As to `CC1C/C=C/C(O)C(O)CC/C=C/c2cc(O)cc(O)c2C(=O)O1` (stereo not given), in assay [7], the Potency entry was “inactive”.
Take `C[C@@H]1O[C@@H](O[C@H]2C[C@@H](O)[C@]3(CO)[C@@H]4C(CC[C@]3(O)C2)[C@@]2(O)CC[C@H]([C@@H]3COC(=O)C3)[C@@]2(C)C[C@H]4O)[C@H](O)[C@H](O)[C@H]1O` (stereo not given in full): the Potency entry in assay [1] and in assay [2] was “inactive” in each case. In assay [6], the outcome was inactive.
For `Oc1ccc2c3c1O[C@H]1c4[nH]c5ccccc5c4C[C@@]4(O)C(C2)N(CC2CC2)CCC314` (stereo not given in full), the Potency entry in [1] and in assay [2] was “inactive” throughout. Moreover, in assay [13], the Potency was 12.6 µM (active).
As to `CCCN(CCC)[C@@H]1CCc2cccc(O)c2C1`, the Potency entry in assay [1] and in assay [2] was “inactive” throughout. Moreover, the outcome in assay [6] was inactive.
Regarding `C[Se]C[C@H](N)C(=O)O`, in [3], the Potency entry is “inactive”. Also, the result in assay [6] was inactive.
`C[C@]12CC[C@@H](O)C[C@H]1CC[C@@H]1[C@@H]2CC[C@]2(C)C(=O)CC[C@@H]12`: the Potency entry in assay [7] was “inactive”.
As for `c1ccc2c(c1)[I+]c1ccccc1-2`, the Potency result in [1] is “inactive”. Further, the outcome in assay [6] was inactive.
In the case of `C=C(C)[C@H]1O[C@H]2CC[C@@]3(C)[C@@](O)(CC[C@H]4[C@@H]5OC(C)(C)[C@H]6C[C@@H]7C(=C)Cc8c(Cl)cc9[nH]c(c5c9c8[C@@]76O)[C@@]43C)[C@]23O[C@@H]3[C@H]1O`, in [7], the Potency result is “inactive”.
For the compound `COC1CC(=O)C23C(=O)NC(CC(C)C)C2C(C)=C(C)C(OO)C3/C=C(\C)CCC(O)C1O` (stereo not given), the Potency entry in [7] was “inactive”.
For `CCn1cnc2c(Nc3cccc(Cl)c3)nc(N[C@@H]3CCCC[C@@H]3N)nc21`, the Potency entry in [1] and in assay [2] was “inactive” throughout. Also, the result in [6] was inactive.
`CCCN(CCC)CCc1c[nH]c2ccc(C(N)=O)cc12`: the Potency result in assay [3] was “inactive”. Further, in [6], the result was inactive.
`CCCn1c(=O)c2[nH]c(C3CCCC3)nc2n(CCCOC(=O)c2ccc(S(=O)(=O)F)cc2)c1=O`: the Potency entry in assay [1] and in assay [2] was “inactive” throughout. Moreover, the result in assay [6] was inactive.
As for `CCCn1c(C)c(C(=O)c2ccc3ccccc3c2)c2ccccc21`, the Potency result in [3] is “inactive”. Further, the result in assay [6] was inactive.
Consider `COc1cc(CC(C)N)c(OC)cc1I` (stereo not given), for which the Potency result in assay [3] is “inactive”. Besides, the result in assay [6] was inactive.
Consider `CCCN1CCc2cccc3c2[C@H]1Cc1ccc(O)c(O)c1-3`, for which the Potency result in assay [1] and in [2] was “inactive” in each case. In assay [6], the result was inactive.
